According to the supplement of paper PMC6555819:

Each sequence was assayed on RXRa DBDmut IVT, anti-RXR (DBD mutation: RXRa K156A/R161A, NR concentration 90 nM) (assay: PBM binding z-score (relative to random genomic background probes); higher = stronger binding; sequences stand for … in GC…GCGATTGACAGCGTAGAATGAAGG).
In short: (§1)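 Antibodies against each partner of ligand-free nuclear receptor dimers (one per run) detected binding on custom Agilent 4×180K protein-binding microarrays after 1 h incubation. The double-stranded probes had 34-nt variable regions carrying direct-repeat seeds, single-nucleotide variants, half-site ablations and random human genomic background sequences. Binding z-scores, from regression-normalized fluorescence, use the random background probes as reference.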

Sequence	PBM binding z-score
CCGACTAGGGCATAAGGTTACCATAAGCCAGCCC	-0.152
CCTAGCAGGCCAGGGTCCCTCAAGCATTTCGCTT	-1.15
CGTCAAATTTCAAGGTAACGTAACAGAAAGCAGC	-0.0368
AATACAGAGTCACTAGGCCAGAGTAGGTACGAAT	-0.494
AATACAGGCTCACTAGGCCAGAGTAGGTACGAAT	-0.214
TCATATAGGTAAAAGGTGAAAATCGGTGTGGTAA	1.69
TGTCAAAGTTCAAAGGTAACATAAGTATCCACAC	4.43
AGAGTGAGGTTAAGATCAGGGAAACAGAATACAT	0.869
CCTAGTTGGTCGGGAGGTCACACACCGGATATGA	0.718
ATAGCAAGGTGATCGTGAGGTCGTTGATACTAAC	0.231
TCGAGTAGGTTGCCAATGGGGCATTCAGCTTTCT	0.244
CCGACTGGGGCAGAAAGGTTACCACACCATCCGG	-0.654
ATCTCTATGTAACCAAGTTCAGTGAATGCCGAAC	0.924
AGAATGACGTTATACGTAGATCAGGGAAGAAAGT	-0.541
ATATGTAGGTTATCGGGTCATTCCGTTTGCGCAT	1.67
GCGTACGGGTCAAAGGTTATAGCATGAATAGAAT	1.83
CCACACAGGTGAGAAGGTAACTCAGCCTCGATTA	0.395
CGTCCAAGGTCAAGGTCAGTTAAAGAGACTCGAA	3.68
CGAACTAGTTCAGAACAGGACAGTGAAGGATGAT	1.18
TCATATAAGTAAACAGGTGAAAGTCCGTAAGTTA	2.12

Sequence	PBM binding z-score
TCTAGTTGGTCAAACGTCACACACTCGAAATGCG	1.2
AACTCTAGGTAAAGATAGTTCAGTGAATGCAAAT	0.162
TCTTATAGATCAACAGGAGGTTAAGAAAGATCGA	1.06
TCTGCTAGGTTAACGATGGTCAGCTAATCTGCTA	0.00765
GCAGAGAGGTGAAACGCAGGTAACTCAGGGTGGC	0.025
CCTACCGGGCCAAGGTCATTGATCAGTCAAAGCA	0.804
TTACCAAGGGGAAGGTCGTTGATCCCTCTGTAGA	-0.444
GCGACTGGGGCAAAGGAGGTTACCATAAGGTTGG	-0.468
GTACCAAGCTGAATAGGTCGTTGATGAGTAGGCG	-0.0938
GCGACTGGGGCCTCAGCAGGTTACCATAACTTAA	-0.479
GCTTGTAGATCGAGGTTAAGAAAGACTAAGCTAA	0.166
CGAACTAGGTCATTGACAGGACAGTTAATAGTAA	2.52
TCTTGTAGATCAACAGGAGGTTAAGAACGATCGA	0.686
CCAGACAGGTGAGAAGGTAACCCAGCCTCGATTA	-0.131
ACTAGCAGGCCAAGTTTGGGTCACTGAAACAAAG	-0.119
CGCCCAAGGTCAATGCTAGGTCAGTGAAAGCATT	2.91
CGTCCAAGGGCAAAGGTCAGTGAAGAGATGACGG	1.64
GCTTGTAGATAAAGGTTAAGAAAGACTAAGCTAA	-0.0132
TTACCAAGGTGGAGGTCGTTGATCCCTCTGTAGA	0.0989

What follows are sequences tested on RXRa homodimer (NR concentration 180 nM) in the same assay as above.
In short: as §1

Sequence	PBM binding z-score
CCGACTAGGGCATAAGGTTACCATAAGCCAGCCC	1.35
CCTAGCAGGCCAGGGTCCCTCAAGCATTTCGCTT	-0.657
CGTCAAATTTCAAGGTAACGTAACAGAAAGCAGC	0.32
AATACAGAGTCACTAGGCCAGAGTAGGTACGAAT	0.28
AATACAGGCTCACTAGGCCAGAGTAGGTACGAAT	-0.169
TCATATAGGTAAAAGGTGAAAATCGGTGTGGTAA	3.08
TGTCAAAGTTCAAAGGTAACATAAGTATCCACAC	6.86
AGAGTGAGGTTAAGATCAGGGAAACAGAATACAT	2.52
CCTAGTTGGTCGGGAGGTCACACACCGGATATGA	5.07
ATAGCAAGGTGATCGTGAGGTCGTTGATACTAAC	1.31
TCGAGTAGGTTGCCAATGGGGCATTCAGCTTTCT	-0.482
CCGACTGGGGCAGAAAGGTTACCACACCATCCGG	1.84
ATCTCTATGTAACCAAGTTCAGTGAATGCCGAAC	0.314
AGAATGACGTTATACGTAGATCAGGGAAGAAAGT	-0.108
ATATGTAGGTTATCGGGTCATTCCGTTTGCGCAT	3.38
GCGTACGGGTCAAAGGTTATAGCATGAATAGAAT	9.61
CCACACAGGTGAGAAGGTAACTCAGCCTCGATTA	0.675
CGTCCAAGGTCAAGGTCAGTTAAAGAGACTCGAA	6.66
CGAACTAGTTCAGAACAGGACAGTGAAGGATGAT	0.233
TCATATAAGTAAACAGGTGAAAGTCCGTAAGTTA	0.907

Sequence	PBM binding z-score
TCTAGTTGGTCAAACGTCACACACTCGAAATGCG	1.04
AACTCTAGGTAAAGATAGTTCAGTGAATGCAAAT	0.119
TCTTATAGATCAACAGGAGGTTAAGAAAGATCGA	1.47
TCTGCTAGGTTAACGATGGTCAGCTAATCTGCTA	0.42
GCAGAGAGGTGAAACGCAGGTAACTCAGGGTGGC	1.79
CCTACCGGGCCAAGGTCATTGATCAGTCAAAGCA	3.5
TTACCAAGGGGAAGGTCGTTGATCCCTCTGTAGA	0.898
GCGACTGGGGCAAAGGAGGTTACCATAAGGTTGG	1.12
GTACCAAGCTGAATAGGTCGTTGATGAGTAGGCG	0.371
GCGACTGGGGCCTCAGCAGGTTACCATAACTTAA	-0.182
GCTTGTAGATCGAGGTTAAGAAAGACTAAGCTAA	1.04
CGAACTAGGTCATTGACAGGACAGTTAATAGTAA	2.86
TCTTGTAGATCAACAGGAGGTTAAGAACGATCGA	0.967
CCAGACAGGTGAGAAGGTAACCCAGCCTCGATTA	0.558
ACTAGCAGGCCAAGTTTGGGTCACTGAAACAAAG	0.982
CGCCCAAGGTCAATGCTAGGTCAGTGAAAGCATT	5.06
CGTCCAAGGGCAAAGGTCAGTGAAGAGATGACGG	6.15
GCTTGTAGATAAAGGTTAAGAAAGACTAAGCTAA	1.86
TTACCAAGGTGGAGGTCGTTGATCCCTCTGTAGA	1.41
